“And” between values parts separate entries of the source, which are not always exact repeats. Identical values can stand only once. Records with an inconclusive call do not appear. Entries that show only a call come without a potency. The source holds several records for some structures; these can differ, active in one and inactive in another. The source made the active and inactive calls. Unless noted, calls follow the shape of the dose curve; as a rule, active = well fitted curve in the direction sought with a large enough effect in the repeat runs; inconclusive = weak or mixed curves; inactive = no such curve, though single readings can be large; an effect the other way counts as inactive or inconclusive.
Assays:
[1] = qHTS assay for small molecule agonists of the p53 signaling pathway (AID 651631; calls by dose curve; also: nearly all actives have a fitted effect of over 15% in size; also: potency is read from the fitted curve at half-maximal effect)
Summary of the method: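 p53RE-bla HCT-116 cells; compounds 16 h, 37 °C; LiveBLAzer B/G FRET substrate 2 h RT; fluorescence intensity read-out, qHTS format.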

[2] = qHTS assay for small molecule agonists of the p53 signaling pathway - cell viability (AID 651633; calls by dose curve; also: nearly all actives have a fitted effect of over 30% in size; also: potency is read from the fitted curve at half-maximal effect)
Summary of the method: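 Viability counter-read: CellTiter-Glo luminescence (30 min, room temperature) in the same p53RE-bla plates. These plates had been exposed to compounds for 16 h at 37 C.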

[3] = qHTS assay for small molecules that induce genotoxicity in human embryonic kidney cells expressing luciferase-tagged ATAD5 - cell viability (AID 651634; calls by dose curve; also: nearly all actives have a fitted effect of over 25% in size; also: potency is read from the fitted curve at half-maximal effect)
Summary of the method: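 15.5 hr compound or vehicle exposure of HEK293T cells expressing luciferase-tagged ATAD5 at 37C; live-cell protease activity is read by fluorescence after 30 min of CellTiter-Fluor.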

[4] = qHTS assay for small molecule disruptors of the mitochondrial membrane potential (AID 720635); also: potency is read from the fitted curve at half-maximal effect
Summary of the method: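 Mitochondrial membrane potential tracked with Mito-MPS dye, red aggregates (ex 540/em 590 nm) against green monomers (ex 490/em 535 nm). Compound treatment 1 hr at 37C, dye 30 min in HepG2.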

[5] = qHTS assay to test for compound auto fluorescence at 590 nm (red) in HepG2 cells (AID 720674)
Summary of the method: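 1 hr compound incubation on HepG2 cells, 37 C, 5% CO2; plate read ex 540 nm / em 590 nm; intensities reported as Rose Bengal sodium equivalents.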

[6] = qHTS assay to test for compound auto fluorescence at 535 nm (green) in HepG2 cells (AID 720675)
[7] = qHTS assay to test for compound auto fluorescence at 460 nm (blue) in HEK293 cells (AID 720678)
Summary of the method: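 HEK293, 2,000 cells/well, 10% dialyzed FBS; attach 4-5 hr 37C; pin compound or DMSO; o/n 37C/5% CO2; fluorescence 405/460 nm; triamterene-equivalent units.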

[8] = qHTS assay to test for compound auto fluorescence at 590 nm (red) in HEK293 cells (AID 720679)
Summary of the method: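 Intensity at 540nm excitation and 590nm emission is reported as Rose Bengal sodium-equivalent autofluorescence. Measurements followed overnight exposure (37C, 5% CO2) of HEK293 cells, 2,000 per well, to 23 nL compound.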

[9] = qHTS assay for small molecules that induce genotoxicity in human embryonic kidney cells expressing luciferase-tagged ATAD5 (AID 651632); also: nearly all actives have a fitted effect of over 15% in size; also: potency is read from the fitted curve at half-maximal effect
Summary of the method: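 Concentration-response screen for ATAD5 upregulation in HEK293T luciferase reporter cells; 16 hr treatment at 37C, then luminescence after 30 min with Amplite at room temperature.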

[10] = qHTS assay for small molecule disruptors of the mitochondrial membrane potential - cell viability (AID 720634; calls by dose curve; also: nearly all actives have a fitted effect of over 20% in size; also: potency is read from the fitted curve at half-maximal effect)
Summary of the method: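 In this qHTS format, HepG2 cells plated overnight were pinned with compound, incubated 1 hr, and assayed for ATP luminescence with CellTiter-Glo after m-MPI dye addition.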

| SMILES | Potency [1] | Potency [2] | Potency [3] | Potency [4] | outcome [5] | Potency [6] | Potency [7] | outcome [8] | Potency [9] | Potency [10] |
| --- | --- | --- | --- | --- | --- | --- | --- | --- | --- | --- |
| CCOP(=S)(OCC)Oc1cc(C)nc(N(CC)CC)n1 | inactive | inactive | inactive | 48.6 µM (active) | inactive | inactive | inactive | inactive |  |  |
| c1csc(-c2ccc(-c3cccs3)s2)c1 | 34.4 µM (active) |  | inactive | 61.1 µM (active) |  | inactive |  | inactive |  |  |
| Oc1ccc([C@H]2CNCc3c2ccc(O)c3O)cc1O |  | inactive | inactive | inactive | inactive | inactive | inactive | inactive | inactive | inactive |
| CCCN |  | inactive | inactive | inactive | inactive | inactive | inactive | inactive | inactive | inactive |
| ClCBr |  | inactive | inactive | inactive |  | inactive | inactive | inactive | inactive | inactive |
| CC(C)N(C(=O)SC/C(Cl)=C/Cl)C(C)C |  | 21.8 µM (active) | 48.9 µM (active) | 48.9 µM (active) | inactive | inactive | inactive | inactive | inactive | 54.8 µM (active) |
| Oc1cccc(Cl)c1Cl |  | inactive | inactive | 48.8 µM (active) | inactive | inactive | inactive | inactive | inactive | inactive |
| CCOP(=O)(OCC)Oc1nc(Cl)c(Cl)cc1Cl |  | inactive | inactive | 60.8 µM (active) | inactive | inactive | inactive | inactive | inactive | inactive |
| COP(=O)(OC)Oc1ccc([N+](=O)[O-])cc1 |  | inactive | inactive | inactive |  | inactive | inactive | inactive | inactive | inactive |
| Nc1cc(Cl)ccc1Cl | inactive |  | inactive |  | inactive | inactive | inactive | inactive |  | inactive |
| CN=C=O | inactive |  | inactive |  |  | inactive | inactive | inactive |  | inactive |
| CNC(=O)CSP(=O)(OC)OC |  | inactive | inactive | inactive | inactive | inactive | inactive | inactive | inactive | inactive |
| CC1(C)[C@H](/C=C2\CCSC2=O)[C@@H]1C(=O)OCc1coc(Cc2ccccc2)c1 |  | inactive | inactive | 21.7 µM (active) | inactive | inactive | inactive | inactive | inactive | 9.69 µM (active) |
| O=C1C[C@@H]2OCC=C3CN4CC[C@]56c7ccccc7N1[C@H]5[C@H]2[C@H]3C[C@H]46 | inactive |  | inactive | inactive | inactive | inactive | inactive | inactive |  | inactive |
| CCN(CC)CCc1c[nH]c2ccccc12 |  | inactive | inactive | inactive | inactive | inactive | inactive | inactive | inactive | inactive |
| CCCCCON=O | inactive |  | inactive | inactive | inactive | inactive | inactive | inactive |  | inactive |
| c1ccc(N=NNc2ccccc2)cc1 |  | inactive | 5.45 µM (active) | 7.1 µM (active) and 5.45 µM (active) | inactive | inactive | inactive | inactive | inactive | 56.4 µM (active) |
| CC(C)C(Nc1ccc(C(F)(F)F)cc1Cl)C(=O)OC(C#N)c1cccc(Oc2ccccc2)c1 (stereo not drawn) |  | inactive | inactive | 49 µM (active) | inactive | inactive | inactive | inactive | inactive | inactive |
| CC(=O)[O][Pb]([c]1ccccc1)([c]1ccccc1)[c]1ccccc1 |  | 2.73 µM (active) | 0.686 µM (active) | 1.09 µM (active) | inactive | inactive | inactive | inactive | inactive | 30.6 µM (active) |
| CN1C(=O)[C@@H](NC(=O)c2cc3ccccc3[nH]2)N=C(c2ccccc2)c2ccccc21 |  | inactive | inactive | 10.6 µM (active) | inactive | inactive | inactive | inactive | 11.9 µM (active) | inactive |
| CC[C@H](C)[C@H]1O[C@]2(C=C[C@@H]1C)C[C@@H]1C[C@@H](C/C=C(\C)[C@@H](O[C@H]3C[C@H](OC)[C@@H](O[C@H]4C[C@H](OC)[C@@H](NC)[C@H](C)O4)[C@H](C)O3)[C@@H](C)/C=C/C=C3\CO[C@@H]4[C@H](O)C(C)=C[C@@H](C(=O)O1)[C@]34O)O2 |  | 10.9 µM (active) | 17.2 µM (active) | 6.86 µM (active) | inactive | inactive | inactive | inactive | inactive | 30.6 µM (active) |
| CC(=O)[O][Sn]([c]1ccccc1)([c]1ccccc1)[c]1ccccc1 |  | 3.44 µM (active) | 0.122 µM (active) | 0.077 µM (active) | inactive | inactive | inactive | inactive | inactive | 15.4 µM (active) |
| Brc1ccc(Oc2ccc(Br)cc2Br)c(Br)c1 |  | inactive | inactive | 17.2 µM (active) |  | inactive | inactive | inactive | inactive | inactive |
| O=C(O)CCCCCCNC1c2ccccc2CCc2ccccc21 |  | inactive | inactive | inactive | inactive | inactive |  | inactive | inactive | inactive |
| CCN(CC)C(=S)S |  | inactive | inactive | 2.98 µM (active) and inactive |  | inactive | inactive | inactive | inactive | inactive |

— PubChem BioAssay (Tox21)
